Source: PubChem BioAssay (EPA / NIEHS)
The source made the active and inactive calls. How the source made its calls: active means hit-call score of the fitted dose curve at least 0.9, where 1 is the maximum; inactive means score below 0.9.

Key:
[1] = read-out: catalase (CAT), CAT (gene 847); test: LTEA_HepaRG_CAT: Life Technologies and Expression Analysis (LTEA) Assay for catalase (CAT) using HepaRG (AID 2283452); conditions: mRNA level, 48 h; actives raise or lower the signal
Outline: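 HepaRG cells in serum-free induction medium, 0.5% DMSO vehicle, exposed 48 h in duplicate over 8 half-log concentrations from 100 uM. CAT mRNA measured by qRT-PCR, normalized to ACTB, GAPDH, POLR2A; bidirectional fit versus DMSO.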

[2] = read-out: flavin-containing dimethylaniline monooxygenases 3 (FMO3), FMO3 (gene 2328); test: LTEA_HepaRG_FMO3: Life Technologies and Expression Analysis (LTEA) Assay for flavin-containing dimethylaniline monooxygenases 3 (FMO3) using HepaRG (AID 2283453); conditions: mRNA level, 48 h; actives raise or lower the signal
Outline: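 Differentiated HepaRG cells in serum-free induction medium, exposed 48 h in duplicate to 8 half-log concentrations up to 100 uM in 0.5% DMSO. FMO3 mRNA by qRT-PCR, normalized to ACTB, GAPDH, POLR2A; bidirectional fit vs DMSO.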

[3] = read-out: CFLAR gene, CFLAR (gene 8837); test: LTEA_HepaRG_CFLAR: Life Technologies and Expression Analysis (LTEA) Assay for CFLAR gene using HepaRG (AID 2283455); conditions: mRNA level, 48 h; actives raise or lower the signal
Outline: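 Differentiated HepaRG cells in serum-free induction medium were exposed 48 h in duplicate to eight half-log concentrations up to 100 uM in 0.5% DMSO; mRNA measured by TaqMan qRT-PCR, normalized to ACTB, GAPDH, POLR2A; bidirectional fitting versus DMSO.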

[4] = read-out: Forkhead box O1 (FOXO1), FOXO1 (gene 2308); test: LTEA_HepaRG_FOXO1: Life Technologies and Expression Analysis (LTEA) Assay for Forkhead box O1 (FOXO1) using HepaRG (AID 2283456); conditions: mRNA level, 48 h; actives raise or lower the signal
Outline: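 Differentiated HepaRG cells, in serum-free induction medium with 0.5% DMSO, exposed 48 h in duplicate to 8-point half-log series from 100 uM. FOXO1 mRNA measured by TaqMan qRT-PCR, normalized to ACTB, GAPDH, POLR2A; bidirectional fit versus DMSO.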

[5] = CEETOX_H295R_TESTO: CeeTox H295R High-throughput Steroidogenesis Assay for Testosterone (TESTO) (AID 2283457); conditions: actives raise or lower the signal;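 further: cells exposed to chemicals for 48 h before medium collection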
Outline: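 Testosterone secreted into the medium over 48 h by H295R cells (maximum passage 10) was quantified by LC-MS/MS after MTBE extraction. Fitted in both directions against DMSO, with concentrations diluted until MTT viability was ≥70%.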

[6] = read-out: growth arrest and DNA damage 45 (GADD45A), GADD45A (gene 1647); test: LTEA_HepaRG_GADD45A: Life Technologies and Expression Analysis (LTEA) Assay for growth arrest and DNA damage 45 (GADD45A) using HepaRG (AID 2283458); conditions: mRNA level, 48 h; actives raise or lower the signal
Outline: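 Differentiated HepaRG cells exposed 48 h in serum-free induction medium to 8 concentrations, top 100 uM in half-log steps, 0.5% DMSO. GADD45A mRNA quantified by qRT-PCR, normalized to ACTB, GAPDH and POLR2A; bidirectional fit versus DMSO.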

[7] = read-out: Forkhead box O3 (FOXO3), FOXO3 (gene 2309); test: LTEA_HepaRG_FOXO3: Life Technologies and Expression Analysis (LTEA) Assay for Forkhead box O3 (FOXO3) using HepaRG (AID 2283459); conditions: mRNA level, 48 h; actives raise or lower the signal
Outline: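 Differentiated human HepaRG cells, 48 h post-plating, exposed in duplicate for 48 h in serum-free induction medium; 8-point half-log series from 100 uM in 0.5% DMSO. FOXO3 mRNA by TaqMan qRT-PCR, normalized to ACTB/GAPDH/POLR2A; bidirectional fit versus DMSO.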

[8] = read-out: ABC Transporter (ABCB1), ABCB1 (gene 5243); test: LTEA_HepaRG_ABCB1: Life Technologies and Expression Analysis (LTEA) Assay for ABC Transporter (ABCB1) using HepaRG (AID 2283460); conditions: mRNA level, 48 h; actives raise or lower the signal
Outline: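 HepaRG cells exposed in duplicate for 48 h in serum-free induction medium to eight half-log concentrations up to 100 uM in 0.5% DMSO. ABCB1 mRNA quantified by qRT-PCR, normalised to ACTB, GAPDH and POLR2A; fitted bidirectionally versus DMSO.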

[9] = read-out: growth arrest and DNA damage 45 (GADD45B), GADD45B (gene 4616); test: LTEA_HepaRG_GADD45B: Life Technologies and Expression Analysis (LTEA) Assay for growth arrest and DNA damage 45 (GADD45B) using HepaRG (AID 2283461); conditions: mRNA level, 48 h; actives raise or lower the signal
Outline: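 Transcript level quantified by Fluidigm TaqMan qRT-PCR with three housekeeping genes for normalization, analyzed for up- or down-regulation against 0.5% DMSO. HepaRG cultures dosed 48 h at eight half-log concentrations up to 100 uM, duplicates.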

[10] = read-out: ABC Transporter (ABCC3), ABCC3 (gene 8714); test: LTEA_HepaRG_ABCC3: Life Technologies and Expression Analysis (LTEA) Assay for ABC Transporter (ABCC3) using HepaRG (AID 2283462); conditions: mRNA level, 48 h; actives raise or lower the signal
Outline: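 Transcript level by TaqMan qRT-PCR, normalised to three housekeeping genes, fitted in both directions relative to vehicle. Chemicals tested in duplicate at eight half-log concentrations up to 100 uM for 48 h on HepaRG cells (0.5% DMSO).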

[11] = read-out: ABC Transporter (ABCB11), ABCB11 (gene 8647); test: LTEA_HepaRG_ABCB11: Life Technologies and Expression Analysis (LTEA) Assay for ABC Transporter (ABCB11) using HepaRG (AID 2283463); conditions: mRNA level, 48 h; actives raise or lower the signal
Outline: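 Differentiated human HepaRG cells in serum-free induction medium, dosed in duplicate for 48 h. Eight-point half-log series from 100 uM in 0.5% DMSO; ABCB11 mRNA by qRT-PCR, normalized to ACTB, GAPDH, POLR2A, fitted bidirectionally versus DMSO.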

[12] = read-out: ABC Transporter (ABCC2), ABCC2 (gene 1244); test: LTEA_HepaRG_ABCC2: Life Technologies and Expression Analysis (LTEA) Assay for ABC Transporter (ABCC2) using HepaRG (AID 2283464); conditions: mRNA level, 48 h; actives raise or lower the signal
Outline: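 Endpoint is ABCC2 transcript level from qRT-PCR, normalized to three housekeeping genes and fitted bidirectionally relative to DMSO. Human HepaRG cells received test chemical for 48 h at up to 100 uM (8 points, half-log steps, 0.5% DMSO), duplicate wells.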

[13] = read-out: Broad substrate specificity ATP-binding cassette transporter ABCG2 (Homo sapiens) (UniProt Q9UNQ0); test: LTEA_HepaRG_ABCG2: Life Technologies and Expression Analysis (LTEA) Assay for ABC Transporter (ABCG2) using HepaRG (AID 2283465); conditions: mRNA level, 48 h; actives raise or lower the signal
Outline: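 Differentiated HepaRG cells were exposed for 48 h in serum-free induction medium to 8 half-log concentrations, top 100 uM, in 0.5% DMSO. ABCG2 mRNA was measured by qRT-PCR, normalized to ACTB, GAPDH and POLR2A, with bidirectional fitting versus DMSO.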

[14] = read-out: ATP-citrate lyase (ACLY), ACLY (gene 47); test: LTEA_HepaRG_ACLY: Life Technologies and Expression Analysis (LTEA) Assay for ATP-citrate lyase (ACLY) using HepaRG (AID 2283466); conditions: mRNA level, 48 h; actives raise or lower the signal
Outline: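 Differentiated HepaRG cells exposed 48 h in serum-free induction medium to eight half-log concentrations up to 100 uM in 0.5% DMSO, duplicates. Transcript measured by Fluidigm TaqMan qRT-PCR, normalized to ACTB, GAPDH, POLR2A; bidirectional fit versus DMSO.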

[15] = read-out: Peroxisomal acyl-coenzyme A oxidase 1 (ACOX1) gene, ACOX1 (gene 51); test: LTEA_HepaRG_ACOX1: Life Technologies and Expression Analysis (LTEA) Assay for Peroxisomal acyl-coenzyme A oxidase 1 (ACOX1) gene using HepaRG (AID 2283467); conditions: mRNA level, 48 h; actives raise or lower the signal
Outline: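 HepaRG cells, plated 48 h then switched to serum-free induction medium, were exposed in duplicate for 48 h to 8-point half-log concentrations up to 100 uM in 0.5% DMSO. ACOX1 mRNA was measured by qRT-PCR, normalized to ACTB/GAPDH/POLR2A, and fitted bidirectionally versus DMSO.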

[16] = read-out: Alkaline Phosphatase, Placental (ALPP) gene, ALPP (gene 250); test: LTEA_HepaRG_ALPP: Life Technologies and Expression Analysis (LTEA) Assay for Alkaline Phosphatase, Placental (ALPP) gene using HepaRG (AID 2283468); conditions: mRNA level, 48 h; actives raise or lower the signal
Outline: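 ALPP transcript level, measured by qRT-PCR and normalized to three housekeeping genes (ACTB, GAPDH, POLR2A), after 48 h dosing of differentiated HepaRG in serum-free induction medium. Top concentration 100 uM with half-log dilutions (8 points, 0.5% DMSO, duplicates); bidirectional fitting relative to DMSO.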

[17] = read-out: Bcl-2 (BAD) gene, BAD (gene 572); test: LTEA_HepaRG_BAD: Life Technologies and Expression Analysis (LTEA) Assay for Bcl-2 (BAD) gene using HepaRG (AID 2283469); conditions: mRNA level, 48 h; actives raise or lower the signal
Outline: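 Differentiated HepaRG cells were exposed in duplicate in 0.5% DMSO for 48 h to eight-point half-log concentrations up to 100 uM. BAD mRNA was measured by Fluidigm TaqMan qRT-PCR, normalized to ACTB, GAPDH and POLR2A, and fitted bidirectionally against DMSO.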

[18] = read-out: Bcl-2 (BAX) gene, BAX (gene 581); test: LTEA_HepaRG_BAX: Life Technologies and Expression Analysis (LTEA) Assay for Bcl-2 (BAX) gene using HepaRG (AID 2283470); conditions: mRNA level, 48 h; actives raise or lower the signal
Outline: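 Differentiated HepaRG cells exposed 48 h in serum-free induction medium, eight half-log concentrations from 100 uM, in duplicate, 0.5% DMSO vehicle. BAX mRNA by TaqMan qRT-PCR, normalised to ACTB, GAPDH and POLR2A.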

[19] = read-out: adenosine kinase (ADK) gene, ADK (gene 132); test: LTEA_HepaRG_ADK: Life Technologies and Expression Analysis (LTEA) Assay for adenosine kinase (ADK) gene using HepaRG (AID 2283471); conditions: mRNA level, 48 h; actives raise or lower the signal
Outline: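 HepaRG (human liver), 48 h chemical exposure, 8-pt half-log series, top 100 uM, 0.5% DMSO vehicle. Readout: ADK mRNA by qRT-PCR vs housekeeping genes; bidirectional curve fit relative to DMSO baseline.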

[20] = read-out: Cytochrome P450 (CYP1A1), CYP1A1 (gene 1543); test: LTEA_HepaRG_CYP1A1: Life Technologies and Expression Analysis (LTEA) Assay for Cytochrome P450 (CYP1A1) using HepaRG (AID 2283454); conditions: mRNA level, 48 h; actives raise or lower the signal
Outline: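 CYP1A1 transcript levels measured by Fluidigm qRT-PCR against three housekeeping genes, 48 h after chemical dosing of human HepaRG cells (highest concentration 100 uM, half-log steps, 0.5% DMSO vehicle). Gain or loss of signal fitted relative to DMSO.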

Broad substrate specificity ATP-binding cassette transporter ABCG2 (Homo sapiens), sequence (Q9UNQ0 whole entry, looked up): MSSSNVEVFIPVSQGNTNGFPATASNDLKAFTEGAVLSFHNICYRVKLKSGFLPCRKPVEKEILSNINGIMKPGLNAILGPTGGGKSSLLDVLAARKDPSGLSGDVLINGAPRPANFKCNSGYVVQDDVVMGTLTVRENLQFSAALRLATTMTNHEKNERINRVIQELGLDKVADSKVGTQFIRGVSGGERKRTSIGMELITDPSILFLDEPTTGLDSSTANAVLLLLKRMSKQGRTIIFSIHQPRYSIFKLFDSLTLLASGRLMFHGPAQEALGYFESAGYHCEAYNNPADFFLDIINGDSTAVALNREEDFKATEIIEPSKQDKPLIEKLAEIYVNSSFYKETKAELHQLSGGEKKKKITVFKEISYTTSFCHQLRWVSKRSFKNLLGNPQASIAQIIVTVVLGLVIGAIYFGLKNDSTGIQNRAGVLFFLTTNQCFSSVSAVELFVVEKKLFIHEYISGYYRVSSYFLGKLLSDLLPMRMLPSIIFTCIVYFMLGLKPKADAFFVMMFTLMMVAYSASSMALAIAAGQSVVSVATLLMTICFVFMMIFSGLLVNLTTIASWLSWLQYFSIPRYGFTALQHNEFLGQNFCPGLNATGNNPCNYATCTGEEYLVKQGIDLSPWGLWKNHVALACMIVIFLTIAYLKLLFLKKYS

SMILES: C[C@]12C=CC3=C4CCC(=O)C=C4CC[C@H]3[C@@H]1CC[C@@H]2O
- AC50 [1]: 50 µM (active)
- AC50 [2]: 20.3 µM (active)
- outcome [3]: inactive
- outcome [4]: inactive
- AC50 [5]: 83 µM (active)
- outcome [6]: inactive
- outcome [7]: inactive
- outcome [8]: inactive
- outcome [9]: inactive
- outcome [10]: inactive
- AC50 [11]: 27.3 µM (active)
- outcome [12]: inactive
- outcome [13]: inactive
- outcome [14]: inactive
- outcome [15]: inactive
- AC50 [16]: 24.4 µM (active)
- outcome [17]: inactive
- outcome [18]: inactive
- AC50 [19]: 68.2 µM (active)

SMILES: Cc1ccc(N)cc1
- outcome [1]: inactive
- outcome [2]: inactive
- outcome [20]: inactive
- outcome [3]: inactive
- outcome [4]: inactive
- outcome [6]: inactive
- outcome [7]: inactive
- outcome [8]: inactive
- outcome [9]: inactive
- outcome [10]: inactive
- outcome [11]: inactive
- outcome [12]: inactive
- outcome [13]: inactive
- outcome [14]: inactive
- outcome [15]: inactive
- outcome [16]: inactive
- outcome [17]: inactive
- outcome [18]: inactive
- outcome [19]: inactive

SMILES: OCCCBr
- outcome [1]: inactive
- outcome [2]: inactive
- outcome [20]: inactive
- outcome [3]: inactive
- outcome [4]: inactive
- outcome [6]: inactive
- outcome [7]: inactive
- outcome [8]: inactive
- outcome [9]: inactive
- outcome [10]: inactive
- outcome [11]: inactive
- outcome [12]: inactive
- outcome [13]: inactive
- outcome [14]: inactive
- outcome [15]: inactive
- outcome [16]: inactive
- outcome [17]: inactive
- outcome [18]: inactive
- outcome [19]: inactive
